Only some compounds are listed: those with a hit (about 2.1% of all), similar ones and a draw of the others.
FUS suppressor: rescues growth of FUS-expressing yeast; S. cerevisiae FUS-expressing, growth rescue, OD600, 24 h; Potency, µM (titrated, usually from 76.6 µM), actives largely listed as activators; 390,000 compounds, 0.24% hits; AID 1347120;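 also: plate controls were DMSO vehicle for no effect and reference control for full effect; nearly all actives have a fitted effect of over 55% in size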
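Absorbance at 600 nm, taken 24hr after compound addition, measured rescue of FUS-yeast growth at 30C. Induction used 2% galactose with seeding at OD 0.005. Controls: CP55940 from 92uM final, DMSO only.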
Abeta yeast res: A-beta toxicity reversal in yeast; 410,000 compounds, 0.063% hits; Potency, µM (top dose mostly 46.1 µM), hits mostly activators; yeast expressing A-beta42, growth rescue, OD600, 48 h; response scale: 0% DMSO, 100% iron-clioquinol control; also: nearly all actives have a fitted effect of over 55% in size
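Yeast growth medium received pinned compounds, then yeast cells expressing toxic A-beta were added; plates incubated at 30 C for 48 hr. Growth read as absorbance at 600 nm, normalized to DMSO and equimolar FeCl3 plus clioquinol controls.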
TDP43 rescue: TDP-43 toxicity inhibition in yeast | TDP-43 expressing yeast growth rescue, BacTiter-Glo, 24 h | 410,000 compounds, 1.8% hits | Potency, µM (highest dose often 46.1 µM), for inactives: at the top dose growth rescue (activation), hits mostly activators; also: % of control where 0% means no effect; nearly all actives have a fitted effect of over 50% in size
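In this qHTS, compounds that restore growth of yeast expressing TDP-43 appear as activators. Cells (OD600=0.02, galactose medium, raffinose-pregrown) are incubated with compound 24 hr at 30 deg C and growth is quantified by BacTiter-Glo.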
aSyn yeast inh: alpha-synuclein toxicity inhibition in yeast. Potency, µM (series often up to 46.1 µM), inactives show top-dose growth rescue (activation), most hits filed as activators. Yeast expressing alpha-synuclein, growth rescue, BacTiter-Glo, 24 h. 370,000 compounds, 0.14% hits. AID 652106; also: % of control where 0% means no effect; nearly all actives have a fitted effect of over 65% in size
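Screening used galactose-induced yeast with toxic alpha-synuclein levels, exposed to compound for 24 hr at 30 deg C. Cell growth, read with BacTiter-Glo luminescence, gave the measured signal.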
Numbers without * were called inactive; ! = not confirmed by another sample; [ ] = another dose, or the depositor's remark. Calls follow the shape of the dose curve; as a rule, active = well fitted curve in the direction sought with a large enough effect; inconclusive = small, poorly fitted or top-dose-only effect, or another doubt; inactive = no such curve, though single readings can be large; an effect the other way counts as inactive or inconclusive. Potency is read from the fitted curve at half-maximal effect.

Screening CC(=O)Nc1ccc(/C=C2\C=Cc3ccccc32)cc1 returned aSyn yeast inh -32%.
For Cn1c(N)c(C(=O)COC(=O)C2CCC(C(C)(C)C)CC2)c(=O)n(C)c1=O (configuration not stated) the results were FUS suppressor inactive, Abeta yeast res inactive[9.22 µM], TDP43 rescue 35µM* and aSyn yeast inh 3%.
CC1CCN(CCCNC(=O)c2cc(Sc3ccc(F)cc3)nc3ccccc23)CC1 was read as FUS suppressor inactive, Abeta yeast res inactive and TDP43 rescue 18%.
O=C(CSc1nnc(COc2ccccc2)n1-c1ccccc1)Nc1ccc(S(=O)(=O)Nc2nccs2)cc1 was read as FUS suppressor 20µM*.
O=C1c2ccccc2NC(c2ccccc2)N1Cc1ccccc1 (configuration not stated) was read as FUS suppressor inactive, Abeta yeast res inactive, TDP43 rescue 16µM* and aSyn yeast inh 9%.
CC1CCc2c(C(=O)Nc3ccc(N4CCOCC4)cc3)csc2C1 (configuration not stated) was read as FUS suppressor inactive, Abeta yeast res inactive, TDP43 rescue 7.1µM* and aSyn yeast inh 6%.
`COC(=O)c1cc(C(C)c2ccccc2O)n2ccccc12` (configuration not stated) gave FUS suppressor inactive.
For Cc1cccc(Nc2ncnc3c2cnn3C)c1 the results were FUS suppressor inactive, Abeta yeast res inactive, TDP43 rescue inconclusive and aSyn yeast inh -9%.
For COC(=O)[C@@H](CC(C)C)CP(=O)(OC)[C@@H](C)NC(=O)OCc1ccccc1 (some centres not stated) the results were FUS suppressor inactive.
O=C(CC1S/C(=N\S(=O)(=O)c2ccccc2)N(c2ccccc2)C1=O)Nc1ccc(F)cc1 (configuration not stated) was read as FUS suppressor 18µM*, Abeta yeast res inactive, TDP43 rescue -3% and aSyn yeast inh 8%.
Nc1ncnc2c1[nH]c(=S)n2C1OC(CO)C(O)C1O (configuration not stated) was read as aSyn yeast inh 1%.
Screening Cc1nc(S(=O)(=O)c2ccc(Cl)cc2Cl)nc2c1CCC2 returned FUS suppressor inactive, Abeta yeast res inactive, TDP43 rescue -1% and aSyn yeast inh 2%.
`Cc1oc(-c2ccccc2Cl)nc1Cn1c(SCc2cccc(F)c2)nc2cccnc21` gave FUS suppressor 35µM*, Abeta yeast res inconclusive and TDP43 rescue 18µM*.
COc1cccc(CN(C)C(=O)c2ccc(N3CCCC3)c([N+](=O)[O-])c2)c1 was read as FUS suppressor inactive, Abeta yeast res inactive, TDP43 rescue 20µM* and aSyn yeast inh -1%.
`COc1ccc(Cl)c2sc(NC(=O)C3=COCCO3)nc12` gave FUS suppressor inactive, Abeta yeast res inactive, TDP43 rescue -11% and aSyn yeast inh -1%.
`CC1(C(=O)NS(=O)(=O)c2ccc(Cl)cc2)CCN1C(=O)C1(c2ccc(Cl)cc2)CCC1` (configuration not stated) gave FUS suppressor inconclusive, Abeta yeast res inactive, TDP43 rescue 20µM* and aSyn yeast inh -28%.
Screening COc1ccc(NC(=O)c2ccccc2-c2ccccc2)cc1 returned FUS suppressor inactive, Abeta yeast res inactive, TDP43 rescue 15%[9.22 µM] and aSyn yeast inh -19%.
`Cc1ccc(-c2cc(O)cc3sc(=O)oc23)cc1C` gave FUS suppressor inactive, TDP43 rescue 11µM* and aSyn yeast inh -18%.
CCOC(=O)[C@]12CCCC=C1N(CCCOC)C(=O)[C@@H]2CC(=O)NCc1cccs1 was read as FUS suppressor inactive.
`c1ccc2c(c1)Cn1c-2nc2ccccc21` gave FUS suppressor inactive, Abeta yeast res inactive, TDP43 rescue -37% and aSyn yeast inh -10%.
Cc1onc(C(=O)Nc2ccccc2C(F)(F)F)c1[N+](=O)[O-] was read as FUS suppressor inactive, Abeta yeast res inactive, TDP43 rescue 12% and aSyn yeast inh -4%.
Screening COc1ccc(-c2nc(-c3ccc(O)cc3O)cs2)cc1OC returned FUS suppressor inactive, Abeta yeast res inactive, TDP43 rescue 18µM* and aSyn yeast inh 1%.
Screening O=C(O)c1cc2cccc([N+](=O)[O-])c2[nH]1 returned aSyn yeast inh 17%.
Screening Cc1ccccc1NC(=O)[C@H]1CC(=O)O[C@@H]1c1ccccc1 returned FUS suppressor inactive.
Screening CC(C)COC(=O)NCCCOC(=O)Nc1ccccc1 returned FUS suppressor inactive, Abeta yeast res inactive, TDP43 rescue 18% and aSyn yeast inh 3%.
For COc1ccc(S(=O)(=O)NCC(c2cccs2)S(=O)(=O)c2ccccc2)cc1OC (configuration not stated) the results were FUS suppressor inactive, Abeta yeast res inactive and TDP43 rescue 3.2µM*.
For CC(C)(C)OC(=O)NCCCC[C@H](NC(=O)c1[nH]cnc1C(=O)Nc1ccc(Cl)cc1)C(=O)OC(C)(C)C the results were FUS suppressor 16µM*, Abeta yeast res inactive, TDP43 rescue 8% and aSyn yeast inh 5%.
Screening Cc1ccccc1C(=O)N1CCN(c2ncnc3c2cnn3-c2ccccc2)CC1 returned FUS suppressor inconclusive, Abeta yeast res inactive, TDP43 rescue 14µM* and aSyn yeast inh inconclusive.
For CCCCC(=O)N1CCc2cc(OC)c(OC)cc2C1COc1ccc(C(=O)OCC)cc1 (configuration not stated) the results were FUS suppressor inconclusive, Abeta yeast res inactive, TDP43 rescue 22µM* and aSyn yeast inh 23%.
`Cc1ccc(/C=C(\NC(=O)c2ccc(C)cc2)c2nc(=S)[nH][nH]2)cc1` gave FUS suppressor inactive, Abeta yeast res inactive, TDP43 rescue 20µM* and aSyn yeast inh 28%.
For Cc1cccc(OCCCSc2nc3ccccc3[nH]2)c1 the results were FUS suppressor inactive, Abeta yeast res inactive, TDP43 rescue 20µM* and aSyn yeast inh -16%.
Screening O=C(CCS(=O)(=O)c1ccccc1)Nc1cc(Cl)ccc1F returned FUS suppressor inactive.
Screening O=C(Nc1ccccc1)OCCN1C(=O)CCC12CCC(c1ccccc1)CC2 (configuration not stated) returned FUS suppressor inactive.
Screening Cc1ccc(NC(=O)CSc2nc3ccccc3nc2N2CCOCC2)cc1 returned FUS suppressor 32µM*!, Abeta yeast res inactive, TDP43 rescue inconclusive and aSyn yeast inh 12%.
Screening COC(=O)[C@]12C[C@H](CC(=O)N3CCN(C(=O)C4CC4)CC3)C(=O)N(Cc3ccc(Cl)cc3Cl)C1=C[C@H](C(C)C)O[C@@H]2C1CC1 returned FUS suppressor 28µM*.

Screening data: PubChem, National Center for Advancing Translational Sciences (NCATS)
